In the supplement of paper PMC7156485:
Where a name gives a salt, the structure may show the parent alone. ± gives the standard deviation of the averaged measurements.

Legend:
Settings in all cases: concentration: 10 µM; 24 h
HCC1569 [1] = assay: cell number relative to DMSO (% of DMSO); higher = more cells (less growth inhibition / toxicity)
Method in brief: (§1)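 HCC1569 and TDF cells (800 per well, 384-well plates, RPMI with 10% FBS) were treated with compounds at 10 µM for 24 h at 37 °C, in triplicate. Cells were fixed in 3.7% formaldehyde and stained with a rabbit anti-H1.0 antibody, an AlexaFluor 647 secondary and DAPI; six fields per well were imaged at ×10. H1.0 nuclear intensity or cell number is expressed as percent of the plate DMSO control, taking the median of replicates. HCC1569 values were smoothed for positional effects.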

TDF [2] = assay: as above
Method in brief: as §1

TDF [3] = assay: H1.0 immunofluorescence intensity relative to DMSO (% of DMSO); higher = stronger H1.0 induction, active = 120 or more
Method in brief: as §1

HCC1569 [4] = assay: H1.0 immunofluorescence intensity relative to DMSO (% of DMSO); higher = stronger H1.0 induction, active = 140 or more
Method in brief: as §1
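Throughout, for H1.0 immunofluorescence intensity relative to DMSO: TDF is a line of transformed human dermal fibroblasts of mesenchymal origin.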
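Throughout, for cell number relative to DMSO: TDF denotes transformed human dermal fibroblasts of mesenchymal origin.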

Row | SMILES | cell number (HCC1569 [1]) | cell number (TDF [2]) | H1.0 immunofluorescence intensity (TDF [3]) | H1.0 immunofluorescence intensity (HCC1569 [4])
1 | CN(C)CCC=C1c2ccccc2C=Cc2ccccc21.Cl [Cyclobenzaprine hydrochloride] | 99.3 | 103 | 109 (inactive) | 110 (inactive)
2 | COc1cc2c(CCNC(C)=O)c[nH]c2cc1O [6-Hydroxymelatonin] | 100 | 110 | 91.4 (inactive) | 94 (inactive)
3 | COc1c2ccoc2cc2oc(=O)ccc12 [Bergapten] | 97.8 | 94 | 102 (inactive) | 99.9 (inactive)
4 | Cn1cnc([N+](=O)[O-])c1Sc1ncnc2nc[nH]c12 [Azathioprine] | 99.15 ± 0.87 | 101.8 ± 0.74 | 94.9 (inactive) | 97.6 (inactive)
5 | CCCCCCCCC=CCC=CCC=CCCCC(=O)NCCO [Mead ethanolamide] | 104 | 95.8 | 108 (inactive) | 96.2 (inactive)
6 | CCCC1CC(C(=O)NC(C(C)O)C2OC(SC)C(O)C(O)C2O)N(C)C1 (stereo unspecified) [Lincomycin] | 103 ± 1.5 | 113 ± 2.2 | 93.1 (inactive) | 93 (inactive)
7 | CCCCCCCC(=O)OCC(CO)OC(=O)CCCCCCC (stereo unspecified) [1,2-Dioctanoyl-SN-glycerol] | 98.8 | 101 | 92.3 (inactive) | 98.6 (inactive)
8 | CCCn1c(=O)c2[nH]c(C3CCCC3)nc2n(CCC)c1=O [8-Cyclopentyl-1,3-dipropylxanthine] | 101 | 92.5 | 99.5 (inactive) | 93.7 (inactive)
9 | O=c1oc(Cl)c(Cl)c2ccccc12 [3,4-Dichloroisocoumarin] | 103 | 109 | 91.9 (inactive) | 88.1 (inactive)
10 | CCCCCCCCCCCCCCCCOCC(CO)OC (stereo unspecified) [1-Hexadecyl-2-O-methyl-glycerol] | 103 | 109 | 95.3 (inactive) | 98.4 (inactive)
11 | COc1cc2ncnc(Nc3ccc(F)c(Cl)c3)c2cc1OCCCN1CCOCC1 [Gefitinib] | 82 ± 11 | 102 ± 10 | 98.9 (inactive) | 123 (inactive)
12 | CC(C)=CCC[C@@H](C)[C@H]1CC[C@H]2[C@@H]3CC=C4C[C@@H](O)CC[C@]4(C)[C@H]3CC[C@]12C [(3beta)-cholesta-5,24-dien-3-ol] | 103 | 88.8 | 96 (inactive) | 101 (inactive)
13 | Nc1cc(=O)nc(N)[nH]1 [2,6-Diamino-4-pyrimidinone] | 99.3 | 104 | 93.6 (inactive) | 97.1 (inactive)
14 | COc1cc2c(cc1CC=C(C)C)C(=O)CC(c1ccc(O)cc1)O2 (stereo unspecified) [Bavachinin A] | 103 | 104 | 99.5 (inactive) | 96.7 (inactive)
15 | CC(C)(C)NCC(O)c1cc(O)cc(O)c1.CC(C)(C)NCC(O)c1cc(O)cc(O)c1.O=S(=O)(O)O (stereo unspecified) [Terbutaline hemisulfate] | 106 | 105 | 92.8 (inactive) | 97 (inactive)
16 | CC1(C)CC(=O)C2=C(C1)NC(=S)NC2c1cccc(O)c1 (stereo unspecified) | 70.7 | 9.81 | 152 (active) | 118 (inactive)
17 | CC(C)(C)c1nc2c3cc[nH]c(=O)c3c3cc(F)ccc3c2[nH]1 [JAK Inhibitor I] | 99.8 | 99.5 | 90.3 (inactive) | 126 (inactive)
18 | CC(C)(CO)Cc1cc(C(C)(C)C)c(O)c(C(C)(C)C)c1 | 102 | 106 | 94.6 (inactive) | 109 (inactive)
19 | NC(=O)c1ccc(-c2nc(-c3ccc4c(c3)OCO4)c(-c3ccccn3)[nH]2)cc1 | 95.7 | 106 | 95.9 (inactive) | 136 (inactive)
20 | CCCCS(=N)(=O)CCC(N)C(=O)O (stereo unspecified) [Buthionine sulfoximine] | 95.9 | 116 | 89.1 (inactive) | 92.6 (inactive)
21 | CC(C)(C)NCC(O)COc1cccc2[nH]c(=O)[nH]c12.Cl (racemic) | 97.7 | 110 | 93.5 (inactive) | 97.9 (inactive)
22 | CC=C(C)C(=O)OC1CC(C)=CC(=O)C2(C)CCC(O)(C(C)C)C12 (stereo unspecified) [Lapidin] | 104 | 102 | 95.4 (inactive) | 93.9 (inactive)
23 | COc1cc(Br)c(CC2c3cc(OC)c(OC)cc3CCN2C)cc1OC (racemic) | 99.7 | 98.5 | 97.8 (inactive) | 97.6 (inactive)
24 | CCOc1ccccc1OCCNC(C)Cc1ccc(OC)c(S(N)(=O)=O)c1 (stereo unspecified) [Tamsulosin] | 98.8 | 96.7 | 97.8 (inactive) | 95.4 (inactive)
25 | C=C1CC2C3C=C(C)C4=CC(=O)CCC4(C)C3CCC2(C)C1(OC(C)=O)C(C)=O (stereo unspecified) [Melengestrol Acetate] | 102 | 103 | 94.3 (inactive) | 109 (inactive)

Row | SMILES | cell number (HCC1569 [1]) | cell number (TDF [2]) | H1.0 immunofluorescence intensity (TDF [3]) | H1.0 immunofluorescence intensity (HCC1569 [4])
26 | CN(C)c1cc2c(Nc3ccc4c(cnn4Cc4ccccc4)c3)ncnc2cn1 | 82.9 | 90.4 | 113 (inactive) | 118 (inactive)
27 | Cc1ccc(C(=O)Nc2ccc(S(=O)(=O)[O-])c3cc(S(=O)(=O)[O-])cc(S(=O)(=O)[O-])c23)cc1NC(=O)c1cccc(NC(=O)Nc2cccc(C(=O)Nc3cc(C(=O)Nc4ccc(S(=O)(=O)[O-])c5cc(S(=O)(=O)[O-])cc(S(=O)(=O)[O-])c45)ccc3C)c2)c1 [Suramin] | 94.4 | 86.9 | 96.7 (inactive) | 107 (inactive)
28 | CC1=NN(c2ccc(C(=O)O)cc2)C(=O)/C1=C\c1ccc(-c2cc(C)c(C)cc2[N+](=O)[O-])o1 | 89.5 | 87.2 | 84.9 (inactive) | 108 (inactive)
29 | Nc1cccc(-c2cc3c(Oc4cccc(O)c4)ncnc3[nH]2)c1 [GSK3b Inhibitor XII, TWS119] | 60.2 | 55 | 112 (inactive) | 214 (active)
30 | Nc1ccc(N2C(=O)c3ccccc3C2=O)c(Cl)c1 [N-(4-Amino-2-chlorophenyl)phthalimide] | 103 | 107 | 94.3 (inactive) | 100 (inactive)
31 | CC(=O)O.O=C(O)c1ccc2c3c1cccc3c(=O)n1c3ccccc3nc21 | 99.7 | 89.6 | 91.3 (inactive) | 105 (inactive)
32 | O=C(Nc1ccccc1C(=O)Nc1ccc(CCO)cc1)c1ccc([N+](=O)[O-])cc1 [N-(4-(2-hydroxyethyl)phenyl)-2-(4-nitrobenzamido)benzamide] | 82.4 | 90.9 | 101 (inactive) | 144 (active)
33 | Cc1nc2cc3nc(-c4cccs4)cnc3cc2n1C | 106 | 96.2 | 102 (inactive) | 94.7 (inactive)
34 | C=CC(C)(C=Cc1ccc(O)cc1)CCC=C(C)C (stereo unspecified) [Bakuchiol] | 84.7 ± 3.6 | 91.2 ± 4.6 | 97.7 (inactive) | 96.8 (inactive)
35 | COc1cc(C=C(C#N)C(=O)c2ccc(O)c(O)c2)cc(I)c1O [I-OMe-Tyrphostin AG 538] | 97.2 | 102 | 102 (inactive) | 106 (inactive)
36 | Cl.Cl.Cl.Cl.NCCCNCCCCNCCCN [Spermine tetrahydrochloride] | 102 | 104 | 92.3 (inactive) | 86.7 (inactive)
37 | Nc1ncnc2c1ncn2C1OC(C(=O)NC2CC2)C(O)C1O (stereo unspecified) [5'-(N-Cyclopropyl)carboxamidoadenosine] | 99.6 | 95.1 | 97.8 (inactive) | 93.6 (inactive)
38 | NS(=O)(=O)c1cc(C(=O)O)c(NCc2ccco2)cc1Cl [Furosemide] | 101 ± 1.2 | 110 ± 1.9 | 91 (inactive) | 100 (inactive)
39 | CN(C)CCOc1cc(-c2cn[nH]c2)ccc1NC(=O)C1COc2ccccc2O1 (stereo unspecified) | 103 | 95.7 | 87.3 (inactive) | 112 (inactive)
40 | CC(N)(Cc1ccc(O)c(O)c1)C(=O)O [L-alpha-Methyl DOPA] | 96.4 | 98.5 | 91.3 (inactive) | 86.8 (inactive)
41 | CCC1OC(=O)C(C)C(OC2CC(C)(OC)C(O)C(C)O2)C(C)C(OC2OC(C)CC(N(C)C)C2O)C(C)(O)CC(C)CN(C)C(C)C(O)C1(C)O (stereo unspecified) [Azithromycin] | 106 | 109 | 91.2 (inactive) | 105 (inactive)
42 | Ic1cccc(CSc2nnc(-c3ccncc3)o2)c1 [GSK-3b Inhibitor II] | 93.5 | 106 | 102 (inactive) | 117 (inactive)
43 | Nn1nnc2ccccc21 [1-Aminobenzotriazole] | 106 | 107 | 92.8 (inactive) | 85.9 (inactive)
44 | CC(C)(C)NCC(O)COc1nsnc1N1CCOCC1 (stereo not drawn) [S(-)-Timolol maleate] | 97.5 | 104 | 93 (inactive) | 110 (inactive)
45 | COc1ccc(-c2cc(=O)c3c(O)cc(O)cc3o2)cc1 [Acacetine] | 98.4 | 95.3 | 100 (inactive) | 90.7 (inactive)
46 | CCCCCCCCCCCCCCCC(=O)OCC=C(C)C=CC=C(C)C=CC1=C(C)CCCC1(C)C [Retinyl palmitate] | 101 | 99.2 | 93.8 (inactive) | 101 (inactive)
47 | Cc1[nH]c(C=C2C(=O)Nc3ccc(S(=O)(=O)N(C)c4cccc(Cl)c4)cc32)c(C)c1C(=O)N1CCN(C)CC1 [Met Kinase Inhibitor] | 81.6 | 59.6 | 92 (inactive) | 149 (active)
48 | Cc1cccc(C)c1OCC(N)C(C)C.I (stereo unspecified) | 103 | 108 | 91.3 (inactive) | 94.3 (inactive)
49 | COC(=O)C=Cc1cc(O)ccc1O [2,5-Dihydroxycinnamic acid methyl ester] | 104 | 103 | 91.7 (inactive) | 93.6 (inactive)
